Test systems include NCI-H23 lung; NCI-H226 lung; HOP-62 NSCLC; NCI-H460 lung; HOP-92 NSCLC; NCI-H522 lung; A549/ATCC NSCLC; 786-0 renal; COLO 205 colon.
What all share (assay): NCI-60 one-dose screen, 48 h (100 = growth as untreated, 0 = no growth, -100 = all killed)
Holding throughout (settings): 10 µM unless noted

Each structure is given as a SMILES string. This is part of a sample that, as a whole, favours compounds with a hit. Of some 83,000 tested, about 20% had one in any assay.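 Interpretation: 100, growth as untreated; towards 0, rising growth inhibition; 0, no net growth; 0 to -100, cell death. Compounds scoring below 10 were considered active.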 Unmarked numbers belong to inactive results. Calls of active or inactive are those of the source.

As for `CCCCCC(=O)Oc1ccc(/C(=C(\C)c2ccc(OC)cc2)c2ccc(OCCN3CCCCC3)cc2)cc1`, the growth was 67.1% with NCI-H23 lung; 98.7% in the experiment on NCI-H226 lung; 63.1% with HOP-62 NSCLC; 51.6% in the experiment on NCI-H460 lung; 81.7% with HOP-92 NSCLC; 74.6% in the experiment with NCI-H522 lung. Besides, the growth in the experiment on A549/ATCC NSCLC was 53.2%; in the experiment with 786-0 renal, 46.8%; with COLO 205 colon, -32.6% (active).
For the compound `O=C(N/N=C/c1c[nH]c2ccccc12)c1cc(-c2ccccc2)on1`, the growth in the experiment with NCI-H23 lung is 93.6%; with NCI-H226 lung, 87.6%; in the experiment with HOP-62 NSCLC it was 98.8%; in the experiment on NCI-H460 lung it was 98.1%; in the experiment with HOP-92 NSCLC it was 92.1%; with NCI-H522 lung, 75%. Further, the values for the growth with A549/ATCC NSCLC, in the experiment on 786-0 renal and in the experiment with COLO 205 colon were 96.7%, 97.9% and 113%, respectively.
With `CSc1ccc(-c2n[nH]nc2-c2cc3ccccc3s2)cc1`, the growth with NCI-H23 lung is 61.5%; in the experiment on NCI-H226 lung it was 86%; in the experiment on HOP-62 NSCLC, 39.2%; in the experiment on NCI-H460 lung, 21%; in the experiment on HOP-92 NSCLC it was 70.3%; in the experiment with NCI-H522 lung, 8.98% (active). Besides, the growth was 35% with A549/ATCC NSCLC, 54.7% in the experiment on 786-0 renal and 77.8% with COLO 205 colon.
For `CC(=O)O[C@H]1CC[C@]2(C)[C@H]3CC=C4[C@@H]5CC(C)(C)CC[C@]5(C(=O)NCCNCCN)CC[C@@]4(C)[C@]3(C)CC[C@H]2C1(C)C`, the growth with NCI-H23 lung was 70.1%; with NCI-H226 lung it was 73.5%; with HOP-62 NSCLC, -86.7% (active); in the experiment on NCI-H460 lung it was -69.8% (active); in the experiment with HOP-92 NSCLC, -45.3% (active); with NCI-H522 lung, -86.9% (active). Besides, the results for the growth with A549/ATCC NSCLC, with 786-0 renal and in the experiment on COLO 205 colon were -71.1% (active), -95.3% (active) and -92.7% (active), respectively.
Turning to `C=C1c2nc3ccccc3n2C=C(c2ccc(Cl)cc2)N1Cc1ccc(OC)cc1`, the growth with NCI-H23 lung is 54.2%; in the experiment with NCI-H226 lung it was 80.8%; with HOP-62 NSCLC it was 118%; in the experiment with NCI-H460 lung, 81.3%; in the experiment with HOP-92 NSCLC, 77.4%; in the experiment on NCI-H522 lung, 57.3%. Besides, the growth with A549/ATCC NSCLC is 84.5%; in the experiment with 786-0 renal, 94%; with COLO 205 colon it was 71.1%.
As for `Cc1nc2c3c(-c4ccccc4)c(-c4ccccc4)oc3ncn2n1`, the growth in the experiment on NCI-H23 lung is 93.1%; in the experiment on NCI-H226 lung, 92.2%; in the experiment with HOP-62 NSCLC, 90.7%; with NCI-H460 lung, 98%; in the experiment on HOP-92 NSCLC, 81.7%; in the experiment on NCI-H522 lung it was 80.8%. In addition, the growth is 101% in the experiment with A549/ATCC NSCLC, 99.1% in the experiment with 786-0 renal and 110% in the experiment on COLO 205 colon.
For `O=C1/C(=C/c2ccc(Cl)cc2)SC(=S)N1CCc1ccc(O)cc1`, the growth with NCI-H23 lung was 89.7%; with NCI-H226 lung, 96.1%; in the experiment with HOP-62 NSCLC, 99.9%; in the experiment on NCI-H460 lung, 99.3%; with HOP-92 NSCLC it was 73.7%; with NCI-H522 lung, -30% (active). Also, the growth with A549/ATCC NSCLC is 87%; in the experiment with 786-0 renal, 78.6%; in the experiment on COLO 205 colon, 110%.
Turning to `Oc1ccccc1-c1nnc(CNc2ccc(Cl)cc2)o1`, the growth with NCI-H23 lung was 34.8%; in the experiment on NCI-H226 lung it was 30.1%; with HOP-62 NSCLC, 25.7%; in the experiment on NCI-H460 lung, 7.25% (active); in the experiment on HOP-92 NSCLC it was 52.5%; in the experiment on NCI-H522 lung it was 25.9%. Further, the growth with A549/ATCC NSCLC was 20.9%; in the experiment with 786-0 renal, 36.7%; with COLO 205 colon it was 14.8%.
With `COc1ccc2cc(-c3nn(-c4ccc(C(=O)O)cc4)cc3CO)ccc2c1`, the growth was 97.9% in the experiment with NCI-H23 lung; 99.7% with NCI-H226 lung; 104% in the experiment with HOP-62 NSCLC; 99.1% in the experiment on NCI-H460 lung; 102% in the experiment with HOP-92 NSCLC; 82.6% in the experiment on NCI-H522 lung. For the same compound, the figures for the growth with A549/ATCC NSCLC, with 786-0 renal and with COLO 205 colon were 102%, 99.6% and 114%, respectively.
In the case of `COc1cc(-c2nc3cc(Cl)c(Cl)cc3[nH]2)ccc1OCC(=O)N=Nc1c(O)[nH]c2ccccc12`, the growth with NCI-H23 lung was -81.1% (active); in the experiment with NCI-H226 lung, -27.2% (active); in the experiment with HOP-62 NSCLC it was -60.2% (active); in the experiment with NCI-H460 lung it was -68% (active); with HOP-92 NSCLC it was -67.2% (active); with NCI-H522 lung, -64.3% (active). For the same compound, the growth is 4.16% (active) in the experiment on A549/ATCC NSCLC, -82.6% (active) with 786-0 renal and -78% (active) in the experiment with COLO 205 colon.
On to `COc1ccc(N=Nc2nccs2)c(O)c1`, for which the growth with NCI-H23 lung is 79.3%; with NCI-H226 lung, 63.6%; with HOP-62 NSCLC it was 66.3%; with NCI-H460 lung, 40.4%; with HOP-92 NSCLC, 52.8%; in the experiment on NCI-H522 lung, 69.2%. Also, the growth in the experiment on A549/ATCC NSCLC is 97.2%; in the experiment with 786-0 renal it was 18.9%; in the experiment with COLO 205 colon it was 44.2%.
In the case of `Cn1ccnc1C(=O)/C=C/c1ccccc1`, the growth with NCI-H23 lung was 33.1%; in the experiment with NCI-H226 lung it was 50.7%; with HOP-62 NSCLC it was -54.9% (active); with NCI-H460 lung it was -17.9% (active); in the experiment with HOP-92 NSCLC it was -9.57% (active); in the experiment with NCI-H522 lung it was -67.4% (active). The figures for the growth with A549/ATCC NSCLC, in the experiment with 786-0 renal and in the experiment with COLO 205 colon were 33.7%, -35.6% (active) and 23%, respectively.
For `Cc1cc2nc(NC(=O)CN3CCN(CCN4C(=O)c5cccc6cccc(c56)C4=O)CC3)sc2cc1C`, the growth in the experiment on NCI-H23 lung is 89%; in the experiment with NCI-H226 lung, 89.2%; in the experiment on HOP-62 NSCLC it was 94.9%; with NCI-H460 lung it was 91.7%; in the experiment on HOP-92 NSCLC, 74.9%; with NCI-H522 lung it was 87.3%. Besides, the growth was 70.3% in the experiment with A549/ATCC NSCLC, 82.8% in the experiment with 786-0 renal and 99.6% in the experiment on COLO 205 colon.

For the origin of these results see PubChem BioAssay (NCI).
